Compounds with a hit are over-represented: about 2.3% of the library has one in this group of screens.
Mcl1 Bid PPI: Mcl-1/Bid binding inhibitors, primary screen, biochemical, TR-FRET, 1536-well | Induced myeloid leukemia cell differentiation protein Mcl-1 (Homo sapiens), Q07820 | TR-FRET Mcl-1/Bid-Dy647 peptide binding | inhibition, % at 21.7 µM | actives 0.97% (n = 220,000);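 active = compounds that cut the binding signal by more than half at the single screening dose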;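 note: His-tagged Mcl-1 with europium anti-His antibody binding Bid BH3 peptide; 0% = Mcl-1 plus peptide wells and 100% = peptide-only wells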
GLD-1 RNA inh: GLD-1/TGE RNA complex disruptors, primary screen, biochemical, fluorescence polarization | Female germline-specific tumor suppressor gld-1 (Caenorhabditis elegans), Q17339 | purified GLD-1 + fluorescein TGE RNA | inhibition, % at 5.96 µM | actives 0.44% (n = 320,000);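 active = percent inhibition above a per-plate cutoff, the plate mean of test compounds plus 3 SD, cut at about 30% in these data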;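 note: 0% = DMSO wells with GLD-1 and probe and 100% = wells lacking GLD-1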
Target sequence (Q17339 whole entry, looked up): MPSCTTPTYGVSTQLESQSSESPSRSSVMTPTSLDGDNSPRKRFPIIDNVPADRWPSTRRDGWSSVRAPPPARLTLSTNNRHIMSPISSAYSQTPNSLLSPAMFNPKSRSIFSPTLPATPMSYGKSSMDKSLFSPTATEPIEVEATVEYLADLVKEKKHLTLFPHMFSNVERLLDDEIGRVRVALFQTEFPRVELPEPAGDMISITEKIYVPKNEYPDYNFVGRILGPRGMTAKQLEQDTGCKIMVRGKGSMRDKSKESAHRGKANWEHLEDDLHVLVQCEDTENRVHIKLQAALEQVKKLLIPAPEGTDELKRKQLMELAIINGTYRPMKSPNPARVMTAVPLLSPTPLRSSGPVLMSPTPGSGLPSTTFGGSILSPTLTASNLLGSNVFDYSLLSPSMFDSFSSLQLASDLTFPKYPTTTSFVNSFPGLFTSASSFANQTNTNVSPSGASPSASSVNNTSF
Mcl-1 Bim block: inhibitors of Bim peptide binding to Mcl-1, primary screen, biochemical, bead-based flow cytometry, multiplex | Induced myeloid leukemia cell differentiation protein Mcl-1 (Homo sapiens), Q07820 | Bim peptide-Mcl-1 binding | inhibition, % at 10 µM | actives 0.1% (n = 190,000); in the data active = inhibition above about 40%;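 note: 0% = no compound tracer wells and 100% = peptide blocker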
MCL1-BIM inh: inhibitors of MCL1 binding to BIM-BH3, primary screen, biochemical, fluorescence polarization. AID 2057, 2009. GST-MCL1 / FITC-Bim-BH3 fluorescence polarization. actives 0.68% (n = 320,000). inhibition, % at 10.9 µM. Induced myeloid leukemia cell differentiation protein Mcl-1 (Homo sapiens), Q07820;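 active = inhibition above the mean inhibition of all tested compounds plus 3 SD, set per campaign, cut at about 40% in these data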;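 note: 0% = DMSO wells and 100% = unlabeled Bim-BH3 peptide control; higher means more loss of mP so more displacement of Bim peptide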
BCLXL inh: inhibitors of human Bcl-xL, primary screen, biochemical, fluorescence polarization, HTS. Bcl-2-like protein 1 (Homo sapiens), Q07817. GST-Bcl-xL / FITC-Bim BH3 peptide fluorescence polarization. inhibition, % at 10.9 µM. actives 0.7% (n = 320,000);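 active = inhibition above the mean of all tested compounds plus 3 SD, cutoff set per campaign, cut at about 30% in these data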;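 note: 0% = DMSO wells and 100% = unlabeled Bim-BH3 peptide competitor; inhibitors lower millipolarization by displacing the labeled peptide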
Mcl1 Noxa PPI: Mcl-1/Noxa binding inhibitors, primary screen, biochemical, TR-FRET, 1536-well; Induced myeloid leukemia cell differentiation protein Mcl-1 (Homo sapiens), Q07820; TR-FRET Mcl-1/Noxa peptide binding, 2 h; inhibition, % at 21.7 µM; actives 1.5% (n = 220,000); AID 1022, 2008;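 active = compounds that cut the protein-peptide binding signal by more than 50% relative to plate controls in a single-dose test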;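 note: His-tagged Mcl-1 with rhodamine Noxa BH3 peptide and terbium anti-His antibody; 0% = Mcl-1 plus Noxa peptide wells and 100% = peptide-only wells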
* hit, by the source's call; x = no result given.

SMILES	Mcl1 Bid PPI	GLD-1 RNA inh	Mcl-1 Bim block	MCL1-BIM inh	BCLXL inh	Mcl1 Noxa PPI
CCC(=O)NC1=C(Cl)C(=O)C(NC(=O)CC)=C(Cl)C1=O	-183.9	x	x	x	x	92.2*
O=C1OC(Nc2ncccn2)c2ccccc21 (centres undefined)	17.0	7.2	-5.0	-6.3	-7.2	10.6
COc1ccc(C(=O)COC(=O)c2cccs2)cc1	x	3.7	x	x	x	x
C/C(=N\NC(=S)NC1CCCCC1)c1cccc(C(F)(F)F)c1	-9.4	4.0	x	10.2	3.9	27.6
CC(=O)c1ccc(S(=O)(=O)Nc2ccc(-c3cn4c(n3)SCC4)cc2)cc1	-29.9	-3.0	2.0	-8.6	-1.1	64.8*
CCCCn1c(-c2ccc(Cl)cc2)nc2c(=O)n(C)c(=O)[nH]c21	-28.6	x	-1.0	x	x	76.0*
C=CCOC(=O)C(=O)/C=C/c1coc2ccccc2c1=O	-5.5	63.4*	-1.0	46.5*	51.5*	4.9
COc1cccc(C(=O)N2CCN(Cc3ccccc3C(F)(F)F)CC2)c1	62.4*	7.4	-1.0	4.8	3.3	29.8
Cc1ccccc1OCC(=O)NCCNC(=O)c1ccccn1	x	4.5	x	-2.3	3.9	x
Cc1n[nH]c(=S)n(NC(=O)/C=C/C(=O)Nn2c(=S)[nH]nc(C)c2=O)c1=O	-43.1	x	-3.0	x	x	86.9*
Cc1nc(SCC(=O)N2CCOCC2)c2c(=O)n(C)c(=O)n(CC(C)C)c2n1	x	-6.8	x	x	x	x
CN1/C(=C\C=Nc2ccc3ccccc3c2)C(C)(C)c2ccccc21	-17.5	-80.7	-1.0	-5.3	-6.0	10.7
NS(=O)(=O)c1ccc(NS(=O)(=O)c2ccc(NC(=O)C3CC3)cc2)cc1	x	-6.0	x	-7.2	-2.1	x
C=CCN1C=C2C(=O)C(C)(OC(=O)C3CCCC3)C(=O)C(c3ccccc3)=C2C=C1CCCC(=O)OC (centres undefined)	-63.2	10.7	x	19.4	16.1	-3.2
CCOC(=O)c1ccc(NC(=O)Cn2ncc(Cl)c(Cl)c2=O)cc1	11.3	0.2	-5.0	-7.4	2.3	80.7*
Cc1ccc(NC(C)C(=O)N/N=C/c2c[nH]c3ccccc23)cc1 (centres undefined)	-8.9	4.8	-3.0	9.6	-0.5	54.4*
Cc1csc(NC(=O)c2cc(C)nc3ccccc23)n1	-1.8	3.6	0.0	-3.9	-12.6	24.3
O=C(C1CCCN1S(=O)(=O)c1ccc(Cl)cc1)N1CCN(c2ccccc2)CC1 (centres undefined)	x	6.2	x	x	x	x
S=c1[nH]nc(-c2cccs2)n1/N=C/c1c(Cl)cccc1Cl	-9.9	3.4	-7.0	-22.3	-25.2	55.9*
Cc1sc2ncnc(OCC(=O)NC3CCS(=O)(=O)C3)c2c1C (centres undefined)	-15.4	5.2	x	-1.5	-3.3	18.4
Cc1nn(-c2ccccc2)c(Cl)c1/C=N/NC(=O)c1ccnn1C	x	3.4	x	4.2	9.3	x
Cc1ccsc1C(=O)Nc1cccc(-n2cnnn2)c1	x	6.6	x	-0.1	3.8	x
O=C1SC(SCc2ccccc2Cl)=N/C1=C\c1ccc(C(=O)O)cc1	-34.4	-2.3	-2.0	14.0	7.5	80.2*
Cc1cccc(OCC(=O)Nc2ccccc2C(=O)N2CCOCC2)c1	-30.1	-0.5	-3.0	3.7	1.9	59.3*
O=C(c1ccc(S(=O)(=O)Cc2ccccc2Cl)c([N+](=O)[O-])c1)N1CCN(c2ccccn2)CC1	5.2	6.7	-1.0	3.0	6.5	6.4
O=[N+]([O-])c1ccc(Cl)c2c1C1C=CCC1C(c1ccccn1)N2 (centres undefined)	-48.5	13.8	2.0	36.0	17.3	-3.0
CN(Cc1c(F)cccc1Cl)C(=O)CNC(=O)c1sc2ccccc2c1Cl	x	0.6	x	3.8	1.9	x
Cc1ccc(S(=O)(=O)NN2C(=O)/C(=C/c3ccccn3)SC2=S)cc1	-47.8	0.0	0.0	12.8	17.2	5.3
